From PubChem BioAssay AID1063 (University of Pittsburgh Molecular Library Screening Center, 2008)
Out of some 200,000 compounds screened, about 18,000 (9%) were called active. Cut-off read from the data, not from the text of the source: active = inhibition above about 50%; inactive = the rest. The sample as a whole holds a higher share of actives than the screen did.

assay: Leishmania major promastigote growth inhibition, primary screen (AID 1063); settings: Leishmania major promastigotes, resazurin fluorescence viability; at 10 µM; hits give high values;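 note: promastigotes grown with compound for 44 hours at 28 °C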

Structure (SMILES)	inhibition
CC(Nc1ccccc1)c1cccnc1 (configuration not stated)	12.1% (inactive)
CCOc1ccccc1C1CC(c2ccccc2)Nc2nc(N)nn21 (configuration not stated)	-1.13% (inactive)
Cn1c(C(=O)NCCN2CCc3ccccc3C2)cc2c(=O)[nH]c3ccccc3c21	11.6% (inactive)
O=C(CCC(=O)N1CCCC1)Nc1ccc([N+](=O)[O-])cc1	-1.46% (inactive)
CCc1cc2cc(OC)ccc2nc1SCC(=O)Nc1cc(OC)c(OC)cc1C(=O)O	-7.93% (inactive)
Cc1ccccc1N/C(SCc1ccc(Cl)cc1)=C(/C#N)C(N)=O	25.8% (inactive)
C=C(C)COc1ccc(-c2n[nH]c(C)c2-c2ccccc2OC)c(O)c1	-7.88% (inactive)
O=C1c2ccccc2NC(c2ccccn2)N1NS(=O)(=O)c1ccccc1 (configuration not stated)	2.46% (inactive)
O=C(O)/C=C/c1cn(Cc2ccccc2)nc1-c1cccs1	-1.31% (inactive)
CCc1c(C)nc2cc(C)[nH]n2c1=O	65% (active)
NS(=O)(=O)c1ccc(CCNC(=O)c2ccc([N+](=O)[O-])cc2[N+](=O)[O-])cc1	-7.26% (inactive)
CC(C)n1c(O)c(N=Nc2ccccn2)c2ccccc21	56.6% (active)
COc1ccc(CC(=O)NCc2nnc(SCC(=O)Nc3ncc(C)s3)n2C)cc1	-4.95% (inactive)
O=C(NNS(=O)(=O)c1ccc(Cl)cc1)C1CCN(Cc2ccccc2)CC1	95.9% (active)
Cc1cccc(NC(=S)NCc2ccc3[nH]c4c(c3c2)CCCC4)c1	11.1% (inactive)
CC(OC(=O)c1ccccc1OCc1ccc(Cl)cc1)C(N)=O (configuration not stated)	10.8% (inactive)
CC(Sc1nncn1C)C(=O)Nc1cc(C(F)(F)F)ccc1N1CCOCC1 (configuration not stated)	-8.57% (inactive)
CCn1nc(C)cc1C(=O)N1CCCC(C(=O)c2cccc(OC)c2)C1 (configuration not stated)	-7.56% (inactive)
Cc1ccc(-c2noc(CSc3nnnn3-c3ccccc3)n2)cc1	7.86% (inactive)
COc1ccc(OCC(=O)N2CCOCC2)cc1	0.46% (inactive)
COc1ccc(Cl)cc1N(CC(=O)N/N=C/c1ccc(OCC(N)=O)cc1)S(C)(=O)=O	30.9% (inactive)
COc1ccc2[nH]c(C)c(CCN(Cc3cccs3)C(=S)Nc3ccccc3OC)c2c1	66.1% (active)
COc1cccc(/C=C2\SC(=N)N(c3ccc(F)cc3)C2=O)c1	5.76% (inactive)

Structure (SMILES)	inhibition
O=C(NNC(=S)Nc1ccc(Br)cc1Cl)c1ccco1	0.76% (inactive)
O=C1c2cccc3c([N+](=O)[O-])ccc(c23)C(=O)N1CC1CCCO1 (configuration not stated)	101% (active)
COCCNC(=O)C(OC(=O)c1cccs1)c1ccc(F)cc1 (configuration not stated)	-3.33% (inactive)
CCOCCCNCc1ccc(OCc2ccc(F)cc2)c(OC)c1	97.1% (active)
O=C(CSCc1ccc(Cl)cc1)N1CCN(Cc2ccc3c(c2)OCO3)CC1	90.7% (active)
O=C(NCCOCc1ccc(Cl)cc1)c1ncn[nH]1	24.4% (inactive)
Cc1cc(/C=C2/NC(=O)NC2=O)c(C)n1-c1cccnc1	60.6% (active)
CN(C)c1ccc(C2Nc3ccccc3C(=O)N2NS(=O)(=O)c2ccccc2)cc1 (configuration not stated)	3.72% (inactive)
O=C(CSc1cccc[n+]1[O-])c1ccc(Cl)cc1	1.35% (inactive)
COc1cc(OC)c(C(=O)OCC(=O)N2CC(=O)Nc3ccccc32)cc1OC	-4.64% (inactive)
COC(=O)c1c(NC(C)=O)sc(C(=O)Nc2ccccc2OC)c1C	-6.26% (inactive)
CC(C)OC(=O)CN1C(=O)c2ccccc2C1=O	14.7% (inactive)
N/C(=N\OC(=O)Cc1ccccc1[N+](=O)[O-])c1ccc(Br)cc1	10.7% (inactive)
COCCNC(=O)/C(C#N)=C/c1nc(N(C)C)n(-c2ccc(F)cc2)c1Cl	10.3% (inactive)
O=C(NCc1ccc(Cl)c(Cl)c1)c1cccnc1	-2.18% (inactive)
COc1ccc(C2=NN(c3ccccc3)C(c3cccs3)C2)cc1 (configuration not stated)	44.3% (inactive)
COC(=O)CSc1ccc2nnc(CCNS(=O)(=O)c3ccc(C)cc3)n2n1	2.97% (inactive)
O=C1Nc2ccc([N+](=O)[O-])cc2C1=Nc1cccc(CO)c1	51% (active)
COc1cc([N+](=O)[O-])ccc1NC(=O)CN1CCCC1	-4.3% (inactive)
CCC(c1nnnn1C1CCCC1)N(Cc1cccs1)Cc1cc2cccc(C)c2[nH]c1=O (configuration not stated)	30.1% (inactive)
CCOC(=O)c1ccc(NC(=O)CSc2nnc(COc3ccccc3OC)n2C)cc1	89% (active)
C=CS(=O)c1sc(Cl)c(N2CCOCC2)c1[N+](=O)[O-] (configuration not stated)	20.9% (inactive)
COC(=O)C1=C(C)N(C(C)c2ccccc2)C(=O)/C1=C\c1ccco1 (configuration not stated)	12.7% (inactive)

Structure (SMILES)	inhibition
COc1cccc(-n2nc(C(=O)N3CCN(Cc4ccccc4)CC3)c3ccccc3c2=O)c1	-6.17% (inactive)
Cc1ccnc(NC(=O)c2ccc(NC(=O)c3ccco3)cc2)c1	-2.95% (inactive)
O=C(Nc1cccc(F)c1)N1C2CCC1CC(O)(c1cccnc1)C2 (configuration not stated)	4.96% (inactive)
O=C(c1ccccc1)c1ccc2nc(N3CCCCC3)c3nncn3c2c1	-0.8% (inactive)
S=C(NCC1COc2ccccc2O1)Nc1ccc(Br)cc1 (configuration not stated)	-3.43% (inactive)
CCn1c(CSc2nc(C)cc(C)n2)nnc1SCC(N)=O	-0.87% (inactive)
CCN(CC)P(=O)(Nc1ccc(SC(F)F)cc1)c1ccc(N(C)C)cc1NC(=O)c1ccco1 (configuration not stated)	85.2% (active)
CN(Cc1ccccn1)Cc1nc(-c2ccc(Cl)cc2)no1	-2.18% (inactive)
O=C(NNC(=S)Nc1ccccc1)c1cccc(S(=O)(=O)N2CCOCC2)c1	-4.58% (inactive)
Cc1cccc(N2Cc3ccccc3C2=NC(=O)c2ccc(Cl)nc2)c1	4.02% (inactive)
O=C(Nc1ccc2nc3n(c(=O)c2c1)CCCCC3)c1ccccc1Cl	0.22% (inactive)
Cc1ccc(NC(=O)CN2CCC3(O)CCCCC3C2c2ccc3c(c2)OCO3)c(C)c1 (configuration not stated)	89.1% (active)
Cc1cccc(NC(=S)N2CCC(c3nc4ccccc4s3)CC2)c1	-0.22% (inactive)
CCOC(=O)C1=C(C)NC(SC)=NC1c1ccccc1 (configuration not stated)	8.85% (inactive)
O=C(c1ccc2c(c1)OCO2)N1CCOCC1	-6.99% (inactive)
Clc1cccc(-c2nc(NCC3CCCO3)c3ccccc3n2)c1 (configuration not stated)	76.4% (active)
CC(=O)n1cc([C@H]2C=C(C(=O)N3CCOCC3)O[C@@H](OCc3ccc(CO)cc3)C2)c2ccccc21	0.43% (inactive)
CC(=O)c1ccc(NC(=S)N(Cc2ccccc2)C(C)C2CC2)cc1 (configuration not stated)	11.1% (inactive)
Nc1ccc(Cl)c(S(=O)(=O)Nc2ccccc2Cl)c1	1.56% (inactive)
CO/N=C/c1cn(-c2ccc(Cl)cc2)nn1	-1.77% (inactive)
N#Cc1cccc(NC(=O)CCC2CCCC2)c1	5.79% (inactive)
